# Laboratory results taken from paper PMC7862700, “An all-to-all approach to the identification of sequence-specific readers for epigenetic DNA modifications on cytosine”.
# Key:
# Assay in all cases: DAPPL (digital affinity profiling via proximity ligation, sequencing); 10 mM Tris-HCl pH 7.5, 50 mM NaCl, 1 mM DTT, 4% glycerol, room temperature, 30 min; GST-TFs on glutathione beads, 16-mer random dsDNA library, 0.1% formaldehyde crosslink after washing; high values mean tight binding
# FLI1 = target: T1, FLI1 (Homo sapiens, UniProt Q01543 1-452); conditions: protein: recombinant; tags: N-terminal GST; dsDNA, one strand shown
# T1 sequence: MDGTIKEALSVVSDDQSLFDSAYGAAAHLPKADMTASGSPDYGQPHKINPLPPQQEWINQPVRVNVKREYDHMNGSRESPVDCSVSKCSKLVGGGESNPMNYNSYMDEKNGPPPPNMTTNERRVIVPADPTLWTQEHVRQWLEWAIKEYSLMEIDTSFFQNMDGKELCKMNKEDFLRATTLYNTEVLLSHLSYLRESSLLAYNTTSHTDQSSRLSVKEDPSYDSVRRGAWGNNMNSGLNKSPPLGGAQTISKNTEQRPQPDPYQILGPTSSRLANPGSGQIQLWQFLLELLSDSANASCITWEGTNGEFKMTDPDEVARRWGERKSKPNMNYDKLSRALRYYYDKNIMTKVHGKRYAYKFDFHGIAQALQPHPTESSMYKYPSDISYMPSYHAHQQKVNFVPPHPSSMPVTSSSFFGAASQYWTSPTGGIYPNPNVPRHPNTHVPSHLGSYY
# In short: (§1)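 In yeast, human transcription factors were expressed with a GST fusion, then pulled down on glutathione beads and given DNA barcodes. Pooled with a tag-only sample, they were exposed to 200 nmole of a 16-mer random double-stranded DNA library (Tris/NaCl/DTT/glycerol buffer, room temperature, 30 min), washed, crosslinked with 0.1% formaldehyde, proximity-ligated using BsaI/T4 ligase for 1 h at 37 °C, PCR-amplified and read on an Illumina NextSeq500. Each hexamer's frequency of reads for a factor, divided by the matching frequency for the tag-only sample, gives the binding signal.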
# ELK1 = target: T2, ELK1 (Homo sapiens, UniProt P19419 1-428); conditions: protein: recombinant; tags: N-terminal GST; dsDNA, one strand shown
# T2 sequence: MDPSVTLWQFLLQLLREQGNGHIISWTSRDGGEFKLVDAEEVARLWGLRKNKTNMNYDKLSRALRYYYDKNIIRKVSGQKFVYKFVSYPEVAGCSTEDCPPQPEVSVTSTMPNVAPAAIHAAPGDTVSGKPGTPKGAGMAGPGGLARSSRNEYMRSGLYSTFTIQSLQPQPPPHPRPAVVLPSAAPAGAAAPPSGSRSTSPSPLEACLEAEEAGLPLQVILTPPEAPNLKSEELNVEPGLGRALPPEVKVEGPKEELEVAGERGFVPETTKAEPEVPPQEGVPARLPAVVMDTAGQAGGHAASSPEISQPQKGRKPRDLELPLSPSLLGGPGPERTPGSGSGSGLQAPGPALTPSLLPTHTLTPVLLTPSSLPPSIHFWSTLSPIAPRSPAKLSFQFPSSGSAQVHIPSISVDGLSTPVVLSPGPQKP
# In short: as §1
# GABPA = target: T3, GABPA (Homo sapiens, UniProt Q06546 1-454); conditions: protein: recombinant; tags: N-terminal GST; dsDNA, one strand shown
# T3 sequence: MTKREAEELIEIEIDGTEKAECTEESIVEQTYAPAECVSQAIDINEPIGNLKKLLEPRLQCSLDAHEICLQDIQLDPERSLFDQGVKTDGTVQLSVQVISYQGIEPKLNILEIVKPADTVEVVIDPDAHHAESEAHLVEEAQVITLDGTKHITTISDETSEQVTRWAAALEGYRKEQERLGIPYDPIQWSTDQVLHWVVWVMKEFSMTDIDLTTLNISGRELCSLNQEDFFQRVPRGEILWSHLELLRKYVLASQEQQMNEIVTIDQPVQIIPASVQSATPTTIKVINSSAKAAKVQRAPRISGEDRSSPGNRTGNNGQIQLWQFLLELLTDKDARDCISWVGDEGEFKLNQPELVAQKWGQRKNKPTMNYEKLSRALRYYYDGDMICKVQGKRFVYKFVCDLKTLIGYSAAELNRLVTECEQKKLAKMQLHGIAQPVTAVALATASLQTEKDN
# In short: as §1
# ERG = target: T4, ERG (Homo sapiens, UniProt P11308 1-479); conditions: protein: recombinant; tags: N-terminal GST; dsDNA, one strand shown
# T4 sequence: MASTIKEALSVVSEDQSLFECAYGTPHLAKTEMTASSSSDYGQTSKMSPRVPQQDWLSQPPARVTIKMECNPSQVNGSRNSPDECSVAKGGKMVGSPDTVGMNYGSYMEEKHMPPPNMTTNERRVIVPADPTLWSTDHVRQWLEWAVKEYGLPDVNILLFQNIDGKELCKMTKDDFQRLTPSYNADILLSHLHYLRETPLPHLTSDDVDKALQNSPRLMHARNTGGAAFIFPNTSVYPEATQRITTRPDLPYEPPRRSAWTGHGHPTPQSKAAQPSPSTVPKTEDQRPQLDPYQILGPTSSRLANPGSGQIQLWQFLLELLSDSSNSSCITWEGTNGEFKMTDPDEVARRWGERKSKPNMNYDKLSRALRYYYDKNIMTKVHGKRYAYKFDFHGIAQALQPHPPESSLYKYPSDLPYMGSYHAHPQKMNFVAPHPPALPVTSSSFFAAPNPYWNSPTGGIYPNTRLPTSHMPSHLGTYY
# In short: as §1
# ELF1 = ELF1 (Homo sapiens, UniProt P32519 1-619); conditions: protein: recombinant; tags: N-terminal GST; dsDNA, one strand shown
# In short: as §1
# EHF = target: T5, EHF (Homo sapiens, UniProt Q9NZC4 1-300); conditions: protein: recombinant; tags: N-terminal GST; dsDNA, one strand shown
# T5 sequence: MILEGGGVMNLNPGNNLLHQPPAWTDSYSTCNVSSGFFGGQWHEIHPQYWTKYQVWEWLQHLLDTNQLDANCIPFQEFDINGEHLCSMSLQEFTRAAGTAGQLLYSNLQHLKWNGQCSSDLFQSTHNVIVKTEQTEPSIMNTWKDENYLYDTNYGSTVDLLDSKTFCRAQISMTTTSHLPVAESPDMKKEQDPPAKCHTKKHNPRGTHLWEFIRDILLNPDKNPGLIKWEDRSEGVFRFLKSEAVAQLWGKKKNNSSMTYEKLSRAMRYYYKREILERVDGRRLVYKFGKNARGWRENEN
# In short: as §1
# SPI1 = SPI1 (Homo sapiens, UniProt P17947 1-270); conditions: protein: recombinant; tags: N-terminal GST; dsDNA, one strand shown
# In short: as §1
# SPIB = SPIB (Homo sapiens, UniProt Q01892 1-262); conditions: protein: recombinant; tags: N-terminal GST; dsDNA, one strand shown
# In short: as §1
# ELK3 = target: T6, ELK3 (Homo sapiens, UniProt P41970 1-407); conditions: protein: recombinant; tags: N-terminal GST; dsDNA, one strand shown
# T6 sequence: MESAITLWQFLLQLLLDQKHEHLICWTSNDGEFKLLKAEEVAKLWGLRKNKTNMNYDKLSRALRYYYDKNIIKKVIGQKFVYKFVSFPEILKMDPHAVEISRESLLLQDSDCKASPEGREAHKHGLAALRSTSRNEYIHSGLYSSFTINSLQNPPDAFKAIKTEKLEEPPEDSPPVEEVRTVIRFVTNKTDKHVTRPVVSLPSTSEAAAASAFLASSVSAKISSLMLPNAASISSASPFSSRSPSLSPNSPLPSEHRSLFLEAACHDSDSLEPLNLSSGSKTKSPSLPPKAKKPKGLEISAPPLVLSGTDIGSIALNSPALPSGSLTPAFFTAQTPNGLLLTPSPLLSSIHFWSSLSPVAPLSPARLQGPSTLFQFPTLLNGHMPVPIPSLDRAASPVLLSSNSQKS
# In short: as §1
# FEV = target: T7, FEV (Homo sapiens, UniProt Q99581 1-238); conditions: protein: recombinant; tags: N-terminal GST; dsDNA, one strand shown
# T7 sequence: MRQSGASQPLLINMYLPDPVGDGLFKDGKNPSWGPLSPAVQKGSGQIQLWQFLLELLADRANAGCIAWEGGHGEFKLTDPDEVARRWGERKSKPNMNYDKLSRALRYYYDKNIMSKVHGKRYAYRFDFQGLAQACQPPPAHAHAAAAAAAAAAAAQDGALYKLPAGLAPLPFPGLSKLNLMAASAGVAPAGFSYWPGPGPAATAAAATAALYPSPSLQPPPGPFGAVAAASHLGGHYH
# In short: as §1
# ETV5 = ETV5 (Homo sapiens, UniProt P41161 1-510); conditions: protein: recombinant; tags: N-terminal GST; dsDNA, one strand shown
# In short: as §1
# HSF1 = HSF1 (Homo sapiens, UniProt Q00613 1-529); conditions: protein: recombinant; tags: N-terminal GST; chain copies: 3; dsDNA, one strand shown
# In short: as §1
# SPIC = target: T8, SPIC (Homo sapiens, UniProt Q8N5J4 1-248); conditions: protein: recombinant; tags: N-terminal GST; dsDNA, one strand shown
# T8 sequence: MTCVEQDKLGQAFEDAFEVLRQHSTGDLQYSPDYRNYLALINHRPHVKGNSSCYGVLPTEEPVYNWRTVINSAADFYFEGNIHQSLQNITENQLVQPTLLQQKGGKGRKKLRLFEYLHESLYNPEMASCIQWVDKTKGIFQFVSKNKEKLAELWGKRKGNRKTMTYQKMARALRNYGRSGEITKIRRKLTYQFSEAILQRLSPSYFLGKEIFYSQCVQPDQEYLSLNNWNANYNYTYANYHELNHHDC
# In short: as §1
# ELF4 = ELF4 (Homo sapiens, UniProt Q99607 1-663); conditions: protein: recombinant; tags: N-terminal GST; dsDNA, one strand shown
# In short: as §1
# ELK4 = target: T9, ELK4 (Homo sapiens, UniProt P28324-2 1-405); conditions: protein: recombinant; tags: N-terminal GST; dsDNA, one strand shown
# T9 sequence: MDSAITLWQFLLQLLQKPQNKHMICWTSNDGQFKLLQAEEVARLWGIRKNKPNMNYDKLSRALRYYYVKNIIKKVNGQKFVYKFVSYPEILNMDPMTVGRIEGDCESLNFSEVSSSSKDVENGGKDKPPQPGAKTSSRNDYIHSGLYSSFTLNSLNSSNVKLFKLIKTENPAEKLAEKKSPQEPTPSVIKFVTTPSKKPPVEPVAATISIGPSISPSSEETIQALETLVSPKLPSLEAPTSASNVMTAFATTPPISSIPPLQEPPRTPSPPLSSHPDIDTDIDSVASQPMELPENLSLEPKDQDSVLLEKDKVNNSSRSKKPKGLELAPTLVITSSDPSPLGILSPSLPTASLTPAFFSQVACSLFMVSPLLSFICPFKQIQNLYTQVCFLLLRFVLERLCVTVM
# In short: as §1
# ETV2 = target: T10, ETV2 (Homo sapiens, UniProt O00321 1-342); conditions: protein: recombinant; tags: N-terminal GST; dsDNA, one strand shown
# T10 sequence: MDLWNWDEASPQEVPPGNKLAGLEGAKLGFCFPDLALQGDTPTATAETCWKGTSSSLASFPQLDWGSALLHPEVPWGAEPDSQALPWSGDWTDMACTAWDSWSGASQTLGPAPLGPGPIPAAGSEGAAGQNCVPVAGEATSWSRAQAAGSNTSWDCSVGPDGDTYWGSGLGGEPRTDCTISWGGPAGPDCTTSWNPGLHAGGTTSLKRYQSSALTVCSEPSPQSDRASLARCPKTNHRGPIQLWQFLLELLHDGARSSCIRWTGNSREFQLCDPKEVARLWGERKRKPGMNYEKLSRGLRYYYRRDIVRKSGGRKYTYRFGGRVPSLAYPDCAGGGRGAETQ
# In short: as §1
# ELF3 = target: T11, ELF3 (Homo sapiens, UniProt P78545 1-371); conditions: protein: recombinant; tags: N-terminal GST; dsDNA, one strand shown
# T11 sequence: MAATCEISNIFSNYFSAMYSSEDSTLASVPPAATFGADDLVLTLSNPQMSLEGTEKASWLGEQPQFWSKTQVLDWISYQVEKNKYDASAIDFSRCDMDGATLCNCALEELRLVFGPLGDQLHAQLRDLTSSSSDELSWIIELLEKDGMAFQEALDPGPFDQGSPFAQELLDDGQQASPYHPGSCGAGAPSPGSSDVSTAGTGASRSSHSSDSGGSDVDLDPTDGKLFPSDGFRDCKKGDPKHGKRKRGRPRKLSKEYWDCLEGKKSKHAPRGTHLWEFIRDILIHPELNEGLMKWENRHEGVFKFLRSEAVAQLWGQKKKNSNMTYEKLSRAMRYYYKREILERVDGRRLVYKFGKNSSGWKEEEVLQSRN
# In short: as §1
# CRX = CRX (Homo sapiens, UniProt O43186 1-299); conditions: protein: recombinant; tags: N-terminal GST; dsDNA, one strand shown
# In short: as §1
# ETV1 = ETV1 (Homo sapiens, UniProt P50549 1-477); conditions: protein: recombinant; tags: N-terminal GST; dsDNA, one strand shown
# In short: as §1
# Sequence of ELF4 (Q99607 whole entry): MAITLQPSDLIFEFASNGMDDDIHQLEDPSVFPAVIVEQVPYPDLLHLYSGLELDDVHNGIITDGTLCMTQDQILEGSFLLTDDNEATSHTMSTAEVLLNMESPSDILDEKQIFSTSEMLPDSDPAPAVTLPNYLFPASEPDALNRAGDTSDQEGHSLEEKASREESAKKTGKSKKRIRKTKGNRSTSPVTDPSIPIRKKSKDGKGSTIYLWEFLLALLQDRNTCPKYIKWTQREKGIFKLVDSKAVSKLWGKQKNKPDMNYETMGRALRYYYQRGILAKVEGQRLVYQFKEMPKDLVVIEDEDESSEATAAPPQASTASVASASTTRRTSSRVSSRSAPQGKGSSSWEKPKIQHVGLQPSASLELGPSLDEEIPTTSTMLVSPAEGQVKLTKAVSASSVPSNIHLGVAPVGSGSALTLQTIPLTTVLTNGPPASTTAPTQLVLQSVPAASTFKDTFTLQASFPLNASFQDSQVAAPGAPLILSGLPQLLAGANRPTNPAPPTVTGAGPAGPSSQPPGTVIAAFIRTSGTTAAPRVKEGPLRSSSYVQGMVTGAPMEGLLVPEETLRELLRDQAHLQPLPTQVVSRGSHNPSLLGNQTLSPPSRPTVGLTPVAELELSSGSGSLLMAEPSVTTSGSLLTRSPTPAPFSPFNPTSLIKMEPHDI
# Sequence of HSF1 (Q00613 whole entry): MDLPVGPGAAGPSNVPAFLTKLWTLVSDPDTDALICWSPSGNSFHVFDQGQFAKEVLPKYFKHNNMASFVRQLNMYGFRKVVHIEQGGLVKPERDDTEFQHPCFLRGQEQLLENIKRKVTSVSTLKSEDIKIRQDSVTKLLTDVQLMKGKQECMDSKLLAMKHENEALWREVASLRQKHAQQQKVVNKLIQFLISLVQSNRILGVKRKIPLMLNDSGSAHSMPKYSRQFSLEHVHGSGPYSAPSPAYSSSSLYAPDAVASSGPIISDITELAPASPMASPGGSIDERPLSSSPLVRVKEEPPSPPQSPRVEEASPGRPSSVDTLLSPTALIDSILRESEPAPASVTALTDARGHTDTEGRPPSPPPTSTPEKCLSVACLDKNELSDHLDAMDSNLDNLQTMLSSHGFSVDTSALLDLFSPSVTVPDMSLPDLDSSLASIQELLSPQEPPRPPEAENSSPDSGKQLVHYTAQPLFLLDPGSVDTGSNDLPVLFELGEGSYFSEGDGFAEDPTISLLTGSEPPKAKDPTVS
# Sequence of ETV1 (P50549 whole entry): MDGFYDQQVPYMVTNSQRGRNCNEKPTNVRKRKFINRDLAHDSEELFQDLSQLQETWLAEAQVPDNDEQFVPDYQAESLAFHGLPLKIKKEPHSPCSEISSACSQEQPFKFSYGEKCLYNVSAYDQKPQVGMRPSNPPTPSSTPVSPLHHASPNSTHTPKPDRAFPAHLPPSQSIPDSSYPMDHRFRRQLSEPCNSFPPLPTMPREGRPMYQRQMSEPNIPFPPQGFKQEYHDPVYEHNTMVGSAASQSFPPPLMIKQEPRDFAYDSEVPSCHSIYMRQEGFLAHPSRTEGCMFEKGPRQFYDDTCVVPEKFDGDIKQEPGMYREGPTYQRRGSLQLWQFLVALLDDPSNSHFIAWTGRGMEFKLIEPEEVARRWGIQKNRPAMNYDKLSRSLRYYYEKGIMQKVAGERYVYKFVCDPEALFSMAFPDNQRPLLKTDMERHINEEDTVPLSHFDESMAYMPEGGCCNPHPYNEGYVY
# Sequence of ETV5 (P41161 whole entry): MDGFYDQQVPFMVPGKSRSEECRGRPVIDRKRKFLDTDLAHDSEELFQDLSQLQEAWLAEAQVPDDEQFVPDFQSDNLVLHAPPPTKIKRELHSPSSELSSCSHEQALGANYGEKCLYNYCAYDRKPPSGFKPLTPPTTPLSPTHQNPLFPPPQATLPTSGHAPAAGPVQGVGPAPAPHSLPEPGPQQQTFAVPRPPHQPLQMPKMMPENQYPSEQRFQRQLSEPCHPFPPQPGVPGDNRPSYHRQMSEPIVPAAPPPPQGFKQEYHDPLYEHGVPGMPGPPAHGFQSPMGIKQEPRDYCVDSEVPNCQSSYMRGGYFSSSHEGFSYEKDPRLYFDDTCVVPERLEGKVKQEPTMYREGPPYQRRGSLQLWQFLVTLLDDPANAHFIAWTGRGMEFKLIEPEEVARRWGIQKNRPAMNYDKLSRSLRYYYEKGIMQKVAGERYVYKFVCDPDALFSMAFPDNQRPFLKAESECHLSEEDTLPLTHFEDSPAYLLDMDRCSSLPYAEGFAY
# Sequence of CRX (O43186 whole entry): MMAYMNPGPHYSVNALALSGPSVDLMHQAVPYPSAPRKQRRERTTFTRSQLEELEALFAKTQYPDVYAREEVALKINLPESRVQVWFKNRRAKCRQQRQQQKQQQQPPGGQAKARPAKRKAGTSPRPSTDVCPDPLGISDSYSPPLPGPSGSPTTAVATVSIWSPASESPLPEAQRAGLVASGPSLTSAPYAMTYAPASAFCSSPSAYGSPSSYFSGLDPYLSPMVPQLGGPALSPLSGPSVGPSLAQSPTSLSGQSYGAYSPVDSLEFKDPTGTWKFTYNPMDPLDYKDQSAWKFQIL
# Sequence of SPIB (Q01892 whole entry): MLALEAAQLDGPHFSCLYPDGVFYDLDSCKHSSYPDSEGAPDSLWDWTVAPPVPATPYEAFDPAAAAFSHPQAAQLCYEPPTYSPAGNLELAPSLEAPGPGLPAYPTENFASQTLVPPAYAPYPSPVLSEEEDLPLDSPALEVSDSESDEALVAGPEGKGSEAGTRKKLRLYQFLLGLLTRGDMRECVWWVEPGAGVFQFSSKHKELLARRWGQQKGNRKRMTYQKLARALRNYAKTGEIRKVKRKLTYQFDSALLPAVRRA
# Sequence of ELF1 (P32519 whole entry): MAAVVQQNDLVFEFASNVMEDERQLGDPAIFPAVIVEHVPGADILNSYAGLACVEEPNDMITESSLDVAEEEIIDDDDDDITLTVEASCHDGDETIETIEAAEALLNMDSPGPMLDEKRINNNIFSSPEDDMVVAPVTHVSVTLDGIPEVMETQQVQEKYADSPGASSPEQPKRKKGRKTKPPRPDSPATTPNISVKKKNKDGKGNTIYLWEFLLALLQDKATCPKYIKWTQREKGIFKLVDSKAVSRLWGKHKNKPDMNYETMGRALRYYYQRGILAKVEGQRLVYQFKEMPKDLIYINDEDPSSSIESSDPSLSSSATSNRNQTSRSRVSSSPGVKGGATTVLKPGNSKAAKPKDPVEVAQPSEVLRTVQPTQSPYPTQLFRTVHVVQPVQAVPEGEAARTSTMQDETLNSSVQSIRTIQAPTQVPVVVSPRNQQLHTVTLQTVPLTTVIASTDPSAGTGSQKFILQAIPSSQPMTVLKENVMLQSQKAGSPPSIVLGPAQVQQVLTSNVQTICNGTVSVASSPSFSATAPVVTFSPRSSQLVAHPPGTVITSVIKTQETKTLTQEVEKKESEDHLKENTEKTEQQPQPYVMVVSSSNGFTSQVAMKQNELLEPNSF
sequence,measurement,setting,value
CTTCGT,binding signal,FLI1,"1.34 fold enrichment (6-mer frequency, TF over GST control)"
same,binding signal,ELK1,"1.45 fold enrichment (6-mer frequency, TF over GST control)"
same,binding signal,GABPA,"1.38 fold enrichment (6-mer frequency, TF over GST control)"
same,binding signal,ERG,"1.3 fold enrichment (6-mer frequency, TF over GST control)"
same,binding signal,ELF1,"1.3 fold enrichment (6-mer frequency, TF over GST control)"
same,binding signal,EHF,"1.36 fold enrichment (6-mer frequency, TF over GST control)"
same,binding signal,SPI1,"1.39 fold enrichment (6-mer frequency, TF over GST control)"
same,binding signal,SPIB,"1.32 fold enrichment (6-mer frequency, TF over GST control)"
same,binding signal,ELK3,"1.4 fold enrichment (6-mer frequency, TF over GST control)"
same,binding signal,FEV,"1.33 fold enrichment (6-mer frequency, TF over GST control)"
same,binding signal,ETV5,"1.33 fold enrichment (6-mer frequency, TF over GST control)"
same,binding signal,HSF1,"1.31 fold enrichment (6-mer frequency, TF over GST control)"
same,binding signal,SPIC,"1.4 fold enrichment (6-mer frequency, TF over GST control)"
same,binding signal,ELF4,"1.29 fold enrichment (6-mer frequency, TF over GST control)"
same,binding signal,ELK4,"1.39 fold enrichment (6-mer frequency, TF over GST control)"
same,binding signal,ETV2,"1.41 fold enrichment (6-mer frequency, TF over GST control)"
same,binding signal,ELF3,"1.41 fold enrichment (6-mer frequency, TF over GST control)"
same,binding signal,CRX,"1.22 fold enrichment (6-mer frequency, TF over GST control)"
same,binding signal,ETV1,"1.32 fold enrichment (6-mer frequency, TF over GST control)"
